Test results: PubChem BioAssay AID738 (SRMLSC, 2007)
The whole screen tested about 98,000 compounds, of which about 4,900 (5%) were called active. No stated cut-off is given here; in the data, active means inhibition above about 30%; inactive means the rest. Many of the other results were omitted from the sample, so actives are more common in it than they were.

Assay: growth inhibition of yeast control strain, primary screen, counter-screen for post-Golgi transport modulator project (AID 738)
Details: efflux-deficient yeast background strain, growth absorbance A615, 16 h; at 10 µM; hits give high values

Row | Structure (SMILES) | inhibition
1 | CC1CCCC(C)N1CCCNC(=O)c1cc2c(=O)n(C)c3ccccc3c2n1C (stereo not given) | 1.45% (inactive)
2 | Cc1ccc(N2C(=O)C(Cc3ccccc3)NC2=S)cc1 (stereo not given) | 5.73% (inactive)
3 | CCCc1ccc(OCC(=O)NNC(=S)NC(=O)c2ccco2)cc1 | 33.4% (active)
4 | CCc1ccc(C(=O)CSc2nnc(C)c(=O)[nH]2)cc1 | 22% (inactive)
5 | COc1ccc(/C(O)=C2\C(=O)C(=O)N(Cc3ccco3)C2c2ccc(OC)cc2OC)cc1 (stereo not given) | -3.5% (inactive)
6 | O=c1c2ccccc2oc2nc(C3CCCCC3)n(Cc3ccco3)c(=O)c12 | 78.7% (active)
7 | COc1ccc(C2CC(c3ccccc3)Nc3ncnn32)cc1 (stereo not given) | 6.21% (inactive)
8 | O=C(NCCc1ccccn1)c1cc(C(=O)C2CCCCC2)c[nH]1 | -1.83% (inactive)
9 | Cc1cc(-c2ccc(/C=N/n3cnnc3)o2)c([N+](=O)[O-])cc1C | 39.1% (active)
10 | c1ccc2c(C[n+]3csc4ccccc43)cccc2c1 | 9.79% (inactive)
11 | Cc1ccc(-n2nc(N)c3c(=O)oc(N(C)C)nc32)cc1 | 33.1% (active)
12 | O=C(c1ccccc1)c1cc(-c2ccccn2)c(N2CCOCC2)s1 | 18% (inactive)
13 | CCS(=O)(=O)n1nc(-c2ccc(OC)cc2)nc1SC | 9.73% (inactive)
14 | CCOC(=O)c1cnc(SC)nc1Sc1ccc(Cl)cc1Cl | 3.77% (inactive)
15 | CS(=O)(=O)N(CC(=O)N1CCN(Cc2ccc3c(c2)OCO3)CC1)c1ccc2c(c1)OCO2 | 2.83% (inactive)
16 | CCOC(=O)N1CCN(C(=O)Cc2ccc(-n3c(=S)[nH]c4ccccc4c3=O)cc2)CC1 | -2.12% (inactive)
17 | CCC(c1nnnn1Cc1ccco1)N(CCc1ccccc1)Cc1cc2ccc(OC)cc2[nH]c1=O (stereo not given) | 5.86% (inactive)
18 | CCC(=O)NNc1cc(=O)c2c(=O)n(C)c(=O)n(C)c2[nH]1 | 0% (inactive)
19 | COc1ccc(C(=O)NNC(=O)c2cnccn2)cc1[N+](=O)[O-] | 7.69% (inactive)
20 | CCOC(=O)c1ccc(NC(=O)CSc2nnc(COc3ccccc3OC)n2C)cc1 | 12.5% (inactive)
21 | O=C(Nc1ccn(Cc2ccccc2F)n1)c1ccc(COc2ccc(Cl)cc2Cl)o1 | 27.6% (inactive)
22 | C=CCNc1nc(N)c(C(=C(C#N)C#N)c2ccccc2)s1 | 5.44% (inactive)
23 | COc1cc(NS(=O)(=O)c2ccc(N/C=C(\C=O)c3nc4cc(Cl)ccc4o3)cc2)nc(OC)n1 | -2.08% (inactive)
24 | Cc1ccc2cccc(S(=O)(=O)N3CCN(c4ccccc4F)CC3)c2n1 | 37.7% (active)

Row | Structure (SMILES) | inhibition
25 | Cc1ccccc1NC(=S)Nc1cccc([N+](=O)[O-])c1 | -0.57% (inactive)
26 | CCCN(CCC)CCNC(=O)c1cc2c(C)nc3ccccc3c2o1 | -0.17% (inactive)
27 | O=C(NCCCN1CCOCC1)c1cc2c(s1)CCC2 | -14.4% (inactive)
28 | O=C(Oc1ccccc1)Oc1ccc2c(c1)oc(=O)c1ccccc12 | 41% (active)
29 | O=C(COC(=O)CCC(=O)c1cccs1)NCc1ccco1 | 34.5% (active)
30 | CCOC(=O)N1CCN(Cc2nc(N)nc(Nc3ccc(C)cc3)n2)CC1 | -1.25% (inactive)
31 | CCn1c2ccccc2c2cc(NC(=O)C/C(C)=N/NC(=O)c3ccccc3N)ccc21 | -1.98% (inactive)
32 | OC(COc1cccc(OCC(O)CN2CCCC2)c1)CN1CCCC1 (stereo not given) | 0.3% (inactive)
33 | Cc1cc(Nc2ccccc2)nc(N)n1 | 4.89% (inactive)
34 | Cc1cc(C)cc(NC(=O)N2CCC(NC(=O)c3ccc(F)cc3)CC2)c1 | 37.4% (active)
35 | O=C(N/N=C/C=C/c1ccccc1)C1CC1(c1ccccc1)c1ccccc1 (stereo not given) | 64% (active)
36 | CCOC(=O)c1[nH]c2ccc(OC)cc2c1NC(=O)CCN1CCN(Cc2ccccc2)CC1 | 1.92% (inactive)
37 | COC(=O)c1ccc(C(=O)OC)c(NC(=S)N2CCCCC2)c1 | 5.49% (inactive)
38 | Cc1nc2ccccc2c2oc(C(=O)NCCCN3CCC(C)CC3)cc12 | 38.5% (active)
39 | CC(CNc1ccc([N+](=O)[O-])cc1)NC(=O)c1ccccc1Br (stereo not given) | 1.54% (inactive)
40 | Cc1ccc(OCC(O)CN2CCN(CC(O)COc3ccc(C)cc3Cl)CC2)c(Cl)c1 (stereo not given) | 94.4% (active)
41 | Cc1nc(C)c(C(=O)N(c2ccc(C)c(C)c2)C(C(=O)NCc2ccco2)c2ccccc2)s1 (stereo not given) | -4.44% (inactive)
42 | COC(=O)C1=C(C)Nc2ncnn2C1c1cccnc1 (stereo not given) | 15% (inactive)
43 | COc1ccc(-c2n[nH]c(C)c2-c2ccc(OC)c(OC)c2)c(O)c1 | 15% (inactive)
44 | O=c1c2ccccc2c(-c2ccc(Br)cc2)nn1Cc1ccccc1 | 12% (inactive)
45 | COCCn1c(CN(Cc2ccccc2)Cc2ccccc2)nc2c1c(=O)n(C)c(=O)n2C | 14.8% (inactive)
46 | COCCNc1nc(-n2nc(C)cc2C)nc2sc3c(c12)CCCC3 | 31.4% (active)
47 | O=C(O)C1C2C=CC(C2)C1C(=O)N1CCN(CCO)CC1 (stereo not given) | 7.62% (inactive)
48 | c1ccc(-n2nnnc2NC2CCCCCC2)cc1 | 2.73% (inactive)

Row | Structure (SMILES) | inhibition
49 | Cc1[nH]nc(-c2ccc(OCc3cnn(-c4ccccc4)c3)cc2O)c1Oc1ccc(Cl)cc1 | 0% (inactive)
50 | COc1ccc2nc(N3CCCC(O)C3)c(C#N)cc2c1 (stereo not given) | 6.9% (inactive)
51 | CCOC(=O)N1CCN(C(=O)CN(c2ccc(C)c(C)c2)S(=O)(=O)c2ccccc2)CC1 | -2.62% (inactive)
52 | Cn1c(CO)cnc1SCc1ccccc1 | 9.24% (inactive)
53 | CC(=O)c1ccc(Cc2ncc(C(F)(F)F)cc2Cl)s1 | 5.66% (inactive)
54 | CC(=O)N1CCN(c2cccc(C)c2C)CC1 | 3.94% (inactive)
55 | COC(=O)c1c(CCl)noc1C(=O)NC(C)C | -6.4% (inactive)
56 | CN(C)/C=C(\C#N)C(=O)c1cccnc1Oc1ccc(F)cc1F | 2.7% (inactive)
57 | CN1C2CCC1/C(=C\c1ccccc1Cl)C(=O)/C2=C\c1ccccc1Cl | 25.3% (inactive)
58 | Cc1ccc(C(=O)Nc2ccccc2C(=O)NC2CCCCC2)cc1S(=O)(=O)N1CCOCC1 | 36.2% (active)
59 | Cc1[nH]n(-c2ccccc2)c(=O)c1CCOC(=O)c1ccc(C(F)(F)F)cc1 | 33.5% (active)
60 | Cc1cc(C(=O)Nc2ccccc2N2CCOCC2)c2ccccc2n1 | 6.17% (inactive)
61 | CCCC(=O)N1CCc2[nH]c3ccccc3c2C1 | -9.39% (inactive)
62 | CCOc1ccc2[nH]c(=O)c(CN(Cc3nnnn3Cc3ccccc3)CC3CCCO3)cc2c1 (stereo not given) | 0.14% (inactive)
63 | COc1ccc(NC(=S)N2N=CCC2c2ccccc2)cc1 (stereo not given) | 10.8% (inactive)
64 | CSc1ccc(C#N)cc1NC(=O)c1ccc(Cl)cc1 | -4.75% (inactive)
65 | CCC(=O)OCc1c(C(F)(F)F)nn(C)c1Oc1cccc(C(F)(F)F)c1 | -7.2% (inactive)
66 | CC(c1ccco1)N(C(=O)COc1ccccc1[N+](=O)[O-])c1ccccn1 (stereo not given) | 14.2% (inactive)
67 | COc1cccc(N(CC(=O)N2CCc3ccccc3C2)S(C)(=O)=O)c1 | 2.59% (inactive)
68 | O=C(/C=C/c1ccco1)Nc1cccc(-c2nc3ccccc3[nH]2)c1 | 14.9% (inactive)
69 | O=C(CN1CCN(S(=O)(=O)c2ccc(Cl)s2)CC1)NCc1ccc(Cl)cc1 | 15.8% (inactive)
70 | Cc1cc(OC(=O)c2c(Cl)cccc2Cl)nc(C)n1 | 3.63% (inactive)
71 | CCn1c(SCC(=O)c2ccc3ccccc3c2)nnc1-c1cccs1 | 5.6% (inactive)
72 | Cc1nn(C)cc1/C=C1\CCC/C(=C\c2cn(C)nc2C)C1=O | 12.9% (inactive)

Row | Structure (SMILES) | inhibition
73 | O=C(Nc1sc2c(c1-c1nc3ccccc3[nH]1)CCCC2)C1CC1 | 3.43% (inactive)
74 | Cc1nnc(NC(=O)Cn2c(=O)sc3ccccc32)s1 | -3.03% (inactive)
75 | O=[N+]([O-])c1ccccc1NCc1ccc(Cl)cc1 | 9.17% (inactive)
76 | COc1ccc(C)cc1S(=O)(=O)NC1CCCCC1 | 2.46% (inactive)
77 | O=C(CNC(=O)c1ccccc1)NCC(=O)OCc1ccc(Cl)cc1 | 2.68% (inactive)
78 | O=C(CSc1nc2ccccc2o1)N1c2ccccc2Sc2ccc(Cl)cc21 | 17% (inactive)
79 | COc1ccc(N2CCN(Cc3ccc(Br)s3)CC2)cc1 | 1.68% (inactive)
80 | Clc1ccccc1-c1cc(COc2ccc3ccccc3c2)no1 | 1.75% (inactive)
81 | Cn1cc(S(=O)(=O)N2CCN(c3ccc(F)cc3)CC2)c(=O)n(C)c1=O | 3.87% (inactive)
82 | COc1cc(Cl)c(C)cc1NC(=O)CSc1nnc(-c2cccnc2)n1Cc1ccco1 | 3.14% (inactive)
83 | CCc1nc2oc3ccccc3c(=O)c2c(=O)n1Cc1ccc(OC)cc1 | 11.8% (inactive)
84 | O=S(=O)(c1ccc(F)cc1)n1ccc(-c2cnc(-c3ccccc3)s2)n1 | 6.8% (inactive)
85 | CCCCCn1c(SCCC(C)C)nc2c1c(=O)[nH]c(=O)n2C | 35.5% (active)
86 | O=C(O)CSCNC(=O)CC12CC3CC(CC(C3)C1)C2 | 0.28% (inactive)
87 | O=C(CN1CCN(S(=O)(=O)c2ccc3ccccc3c2)CC1)NC(=O)NC1CCCCC1 | 19.7% (inactive)
88 | COc1ccc(C(=O)Oc2cc(/C=N/NS(=O)(=O)c3ccc(C)cc3)ccc2OC)cc1 | 4.53% (inactive)
89 | CCOc1cc(C2C(C(=O)OC)=CN(C3CCCC3)C=C2C(=O)OC)cc(Br)c1O | 38.7% (active)
90 | COC(=O)C(NC(=O)c1ccc(OC)cc1)(Nc1ncc(S(=O)(=O)c2ccc([N+](=O)[O-])cc2)s1)C(F)(F)F (stereo not given) | 6.12% (inactive)
91 | O=C(N/N=C\c1ccc(-c2ccc(Cl)c(Cl)c2)o1)C(=O)N1CCCC1 | -8.31% (inactive)
92 | O=C(CCCOc1ccccc1)NCc1ccco1 | 3.25% (inactive)
93 | CCCCNC(=O)CSc1nc2ccc(NC(=O)CSc3nnc(COc4ccccc4C)n3C)cc2s1 | -0.61% (inactive)
94 | CCCOc1ccc(C2c3c(oc4cc(C)c(C)cc4c3=O)C(=O)N2CCCN2CCOCC2)cc1 (stereo not given) | 42.7% (active)
95 | CSCc1cc(N(C)C)nc(SCc2ccc(Cl)cc2Cl)n1 | 15% (inactive)
